Source: PubChem BioAssay
hDAT+cocaine = human DAT dopamine uptake with cocaine, either direction. Q01959. LLC-PK1 hDAT cells, [14C]-dopamine uptake with cocaine IC80; actives deviate in either direction. AID 449768. B-score at 10 µM. 1.3% of 110,000 active;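 active = Z score or B-score, a plate-position-corrected score, falls beyond the plate's 99.7% confidence bounds, in either direction; inactive = both scores lie inside the 99.7% bounds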;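 also: scored against the spread of the other compound wells on the same plate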
Target sequence (Q01959 whole entry, looked up): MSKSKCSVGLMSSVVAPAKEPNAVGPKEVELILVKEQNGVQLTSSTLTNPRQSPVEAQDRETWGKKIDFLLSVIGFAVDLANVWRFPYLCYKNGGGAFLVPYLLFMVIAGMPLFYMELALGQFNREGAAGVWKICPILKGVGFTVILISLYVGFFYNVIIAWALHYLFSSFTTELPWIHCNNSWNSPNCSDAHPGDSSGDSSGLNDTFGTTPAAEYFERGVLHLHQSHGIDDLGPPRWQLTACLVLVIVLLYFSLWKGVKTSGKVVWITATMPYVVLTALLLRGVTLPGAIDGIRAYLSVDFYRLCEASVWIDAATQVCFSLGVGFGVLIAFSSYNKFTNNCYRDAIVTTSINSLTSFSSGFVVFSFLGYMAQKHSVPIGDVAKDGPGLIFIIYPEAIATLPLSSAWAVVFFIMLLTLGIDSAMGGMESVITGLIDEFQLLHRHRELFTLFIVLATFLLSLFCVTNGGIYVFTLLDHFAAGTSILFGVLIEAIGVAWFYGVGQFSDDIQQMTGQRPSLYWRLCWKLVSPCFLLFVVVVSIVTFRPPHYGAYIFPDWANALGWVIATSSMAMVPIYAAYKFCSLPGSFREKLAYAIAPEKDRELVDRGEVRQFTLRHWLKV
HCT116 PTEN-null = PTEN-deleted cell growth suppression; 1.2% of 140,000 active; HCT116 PTEN-null viability, CellTiter-Glo, 60 h; hits give low values; viability, % at 10 µM;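 active = viability at or below a set limit, 4 SD under the median of all tested compounds, cut at about 3.7% in these data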;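 also: PTEN knockout HCT116 line with beta catenin targeted HCT116 as companion control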
bCat KO growth = beta-catenin-lacking colon tumor cell growth suppression; HCT116 beta-catenin knockout viability, CellTiter-Glo, 60 h; hits give low values; viability, % at 10 µM; 1.5% of 140,000 active; AID 818;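 active = viability at or under a set limit, the compound median less 4 SD, cut at about 6% in these data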;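 also: 0% = Hyamine 1622 control at 20 µM and 100% = untreated cell control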
WT yeast gro inh = growth inhibition of WT yeast, mitochondrial fusion screen | 2.1% of 190,000 active | inhibition, % at 10 µM | mitochondrial fusion phenotypic screen, WT strain | AID 1362; in the data active = inhibition above about 58%; tested in S. cerevisiae
The depositor's hits bear a star; nt = not tested or not shown. Only some compounds are listed: those with a hit (about 3.6% of all), similar ones and a draw of the others.

SMILES	hDAT+cocaine	HCT116 PTEN-null	bCat KO growth	WT yeast gro inh
CCC1=C[C@H]2CN(C1)Cc1c([nH]c3ccccc13)[C@@](C(=O)OC)(c1cc3c(cc1OC)N(C)[C@H]1[C@@](O)(C(=O)OC)[C@H](OC(C)=O)[C@]4(CC)C=CCN5CC[C@]31[C@@H]54)C2	-1.1	nt	nt	nt
Cc1ccc2ccc(C3C(=O)c4ccccc4C3=O)nc2c1	0.9	nt	nt	nt
O=S(=O)(c1ccccc1)c1cnc(-c2cccnc2)nc1-c1ccccc1	-0.8	58	54	8
Cc1cccc(C(=O)Nc2oc(-c3ccccc3)cc2C#N)c1	0.28	93	85	19
O=C(NCCc1nc2ccccc2[nH]1)c1cc([N+](=O)[O-])cc([N+](=O)[O-])c1	nt	76	87	-16
CC(C)C(c1nnnn1C(C)(C)C)N1CCN(c2cccc(Cl)c2)CC1 (centres undefined)	-0.49	72	59	75*
COCCN=c1scc(-c2ccccc2)n1/N=C/c1c[nH]c2ccccc12	nt	42	54	79*
Cc1[nH]n(C2=NCCS2)c(=O)c1N=Nc1cccc(C(F)(F)F)c1	nt	nt	nt	84*
CC(C)c1ccc(-n2cccc2/C=C2/C(=N)N3C=CSC3=NC2=O)cc1	nt	63	64	87*
COc1ccc(C2=Nn3c(nnc3-c3ccccc3)SC2)cc1OC	0.0067	94	87	-12
COc1ccc(C(=O)NCCc2nnc3ccc(SCC(=O)Nc4cc(C)on4)nn23)cc1	nt	nt	nt	5
COc1cccc(/C=N/NC(=O)C(=O)N/N=C/c2cccc(OC)c2O)c1O	nt	nt	nt	8
Cc1c(CCOC(=O)C23CC4CC(CC(C)(C4)C2)C3)sc[n+]1Cc1ccccc1	-1.3	5	2.9*	7
Clc1cncc(Cl)c1NNc1c2ccccc2nc2ccccc12	nt	60	56	83*
Cc1ccccc1NC(=O)N1CCCC(c2nc(-c3ccc(C(C)C)cc3)no2)C1 (centres undefined)	-1.7	101	105	-1
COc1cc(/C=C/C(=O)c2ccc(C)c([N+](=O)[O-])c2)cc(OC)c1O	nt	3.0*	2.4*	-11
COc1cc2c(cc1NC(=O)c1cccc(F)c1)CCCC2	nt	81	82	38
Cc1nn(C)c(C(=O)N2CCOCC2)c1Cl	nt	101	94	-11
CC(C)N(C(=O)COC(=O)CNC(=O)c1ccc(Br)cc1)c1ccccc1	nt	100	83	0
O=C1CSC(c2ccccn2)N1c1ccc(Br)cc1 (centres undefined)	nt	nt	nt	-10
Cc1ccc(C(=O)OCn2ncc(Cl)c(Cl)c2=O)cc1	-1.7	1.2*	1.0*	7
CC(C)NC(=O)C1CCN(C2CCN(Cc3nc4ccccc4s3)CC2)CC1	nt	nt	nt	-2
CC(C)CN1CCN(Cc2ccc(CN3CCCCC3)s2)CC1CCO (centres undefined)	nt	nt	nt	10
CC(NC(=O)c1ccc(Br)cc1)c1ccc2c(c1)CCCC2 (centres undefined)	nt	84	88	63*
NNC(=O)CCc1ccc(S(=O)(=O)N2CCOCC2)cc1	nt	nt	nt	-4
SMILES	hDAT+cocaine	HCT116 PTEN-null	bCat KO growth	WT yeast gro inh
Cc1ccc(Nc2ccc(C(=O)O)cc2N)cc1	0.27	100	81	73*
Cc1ccc(N(CC(=O)NC(C)(C)C)C(=O)CNC(=O)c2cccs2)c(C)c1	nt	nt	nt	-13
Cc1c(Cl)cccc1NC(=S)NCC(c1cccnc1)N(C)C (centres undefined)	nt	nt	nt	-8
Fc1ccccc1Nc1nc2c(s1)CCc1ccccc1-2	nt	77	69	64*
CN1CCN(Cc2nc3ccccc3c(=O)n2Cc2nc(-c3ccc4ccccc4c3)cs2)CC1	nt	0.7*	0.8*	81*
CC(C)N1C(=O)/C(=C/c2nc3ccccc3c(=O)n2-c2ccccc2)c2ccccc21	-0.032	2.1*	2.5*	-8
Cc1cccc2sc(N(CCCN(C)C)C(=O)CCc3ccccc3)nc12	nt	1.9*	1.6*	92
O=C(CN1CCSC1=NCc1ccccc1)c1ccccc1	nt	84	84	-3
c1ccc(Cn2c(SCc3cn4cccnc4n3)nnc2-c2ccco2)cc1	-0.56	95	93	76*
O=C1CCC(c2ccc(-n3ccnc3)cc2)=NN1	-0.44	nt	nt	nt
Cc1cccc(/C=N/NC(=O)c2ccc(Br)cc2)c1	nt	76	93	-7
CC(=O)n1cc([C@@H]2C=C(C(=O)N3CCN(Cc4ccc5c(c4)OCO5)CC3)O[C@H](OCCCCO)C2)c2ccccc21	2.1	nt	nt	4
COc1cc2c(cc1NC(=O)c1cccc(Br)c1)CCCC2	-0.0033	81	75	73*
CCCCCCc1cc2cc(S(=O)(=O)c3ccc(C)cc3)c(=O)oc2cc1O	-0.39	96	78	39
O=C(Nc1nnc(C2CC2)o1)c1ccc(S(=O)(=O)N2CCCc3ccccc32)cc1	nt	15	12	63*
CCCCC1CCC(c2nc(-c3ccccn3)no2)CC1 (centres undefined)	-0.56	74	67	10
COCCNC(=O)CSc1ccccc1C(=O)O	nt	nt	nt	6
COc1ccc(N=C2NN=C(c3ccc4c(c3)OCCO4)CS2)cc1	3.1*	92	86	-7
O=C1NCCCC2c3cc(O)c4ccccc4c3OC12N1CCCCC1 (centres undefined)	-3.4*	17	19	5
CSc1ccccc1NC(=S)N/N=C/c1cccn1Cc1cccc(C)c1	nt	nt	nt	63*
C[n+]1c2n(c3ccccc31)N=C(c1ccccc1)CS2	-1.5	14	11	18
COc1ccc(Nc2nc(S(=O)(=O)c3ccc(C)cc3)c(Cl)s2)cc1	nt	54	51	57
O=C(O)C1C2CCC(O2)C1C(=O)NCc1ccccc1Br (centres undefined)	nt	nt	nt	-7
O=C(CSc1nnc(-c2ccc(F)cc2)o1)Nc1ccccc1N1CCOCC1	3.3*	nt	nt	nt
COc1ccc(-c2oc(NC(=O)CCl)c(C#N)c2-c2ccc(OC)cc2)cc1	-1.6	6	5.8*	-18
SMILES	hDAT+cocaine	HCT116 PTEN-null	bCat KO growth	WT yeast gro inh
O=C(NCc1ccc(Cl)cc1)C(=O)c1c[nH]c2ccccc12	nt	nt	nt	7
CCCC(=O)NC(c1ccc2c(c1)OCO2)c1cc(Cl)c2cccnc2c1O (centres undefined)	nt	5	4.1*	-26
Cc1ccc(Nc2nc(-c3c(C)nc4ncccn34)cs2)cc1	-0.45	15	21	-4
CC(C)COCc1ccc(O)c2ncccc12	nt	nt	nt	16
CC(=O)N(Cc1ccc(F)cc1)C1=C(NCCc2ccccc2)C(=O)c2ccccc2C1=O	-0.098	2.3*	1.9*	83*
O=C1C(C2=C(O)c3ccccc3C2=O)=Nc2ccccc21	-0.57	2.8*	8	3
CCOC(=O)CCCSc1nc2sc3c(c2c(=O)[nH]1)CCC3	0.016	99	98	-10
